# Experimental data published in the supplement of paper PMC9446081.
# Among all 39,000 compounds or so, about 220 (0.56%) showed activity. What follows is part of a selection rich in actives, with near analogues and random picks from the rest. A number with no mark means an inactive call.
# System: Escherichia coli K-12 BW25113
# Assay: relative growth (OD600 normalised to plate interquartile mean) (fraction); higher = less growth inhibition, active = 0.2 or less
# Settings: 50 µM; LB; incubation time: overnight (16-24 h)
# 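Note: Wild-type cells incubated without shaking, value is the mean of two biological replicates.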
row,SMILES,relative growth
1,COC(=O)C[C@](O)(CCC(C)(C)O)C(=O)O[C@@H]1C(OC)=C[C@]23CCCN2CCc2cc4c(cc2[C@H]13)OCO4,1.02
2,CC(=O)[O][Hg][c]1ccccc1,0.0564 (active)
3,CC(C)C12OC1C1OC13C1(C)CCC4=C(COC4=O)C1CC1OC13C2O (stereo unspecified),0.947
4,C[C@@H]1CC[C@@]2(OC1)O[C@H]1C[C@H]3[C@@H]4CC=C5C[C@@H](O[C@@H]6O[C@H](CO)[C@@H](O[C@@H]7O[C@@H](C)[C@H](O)[C@@H](O)[C@H]7O)[C@H](O)[C@H]6O[C@@H]6O[C@@H](C)[C@H](O)[C@@H](O)[C@H]6O)CC[C@]5(C)[C@H]4CC[C@]3(C)[C@H]1[C@@H]2C,0.913
5,CO[C@@H]1C=C[C@@H]2[C@H]1N2CCO (stereo partly specified),0.968
6,CCC(=O)CCCCC[C@@H]1NC(=O)[C@H]2CCCCN2C(=O)[C@H]([C@@H](C)CC)NC(=O)[C@H](Cc2cn(OC)c3ccccc23)NC1=O,0.957
7,C=C(C)[C@@H]1CCC(C)=C[C@H]1c1c(O)cc(CCCCC)cc1O,1.01
8,CC1OC(OC2CC(O)C3(CO)C4C(O)CC5(C)C(C6=CC(=O)OC6)CCC5(O)C4CCC3(O)C2)C(O)C(O)C1O.O.O.O.O.O.O.O.O (stereo unspecified),1.01
9,CC(=O)OC[C@]12CCC(C)=C[C@H]1O[C@@H]1[C@H](O)[C@@H](OC(C)=O)[C@@]2(C)[C@]12CO2,0.969
10,CC12CCC(O)CC1CCC1C2CC(O)C2(C)C(C3=CC(=O)OC3)CCC12O (stereo unspecified),0.988
11,CC(=O)OCC1=C(C(=O)O)N2C(=O)[C@@H](NC(=O)CCC[C@@H](N)C(=O)O)[C@@H]2SC1,1.02
12,O=C1CCCC2C3CCCN4CCCC(CN12)C34 (stereo unspecified),1.05
13,CN(C)[C@@H]1C(=O)[C@H](C(N)=O)C(=O)[C@@]2(O)C(=O)[C@@H]3C(=O)c4c(O)cccc4[C@@](C)(O)[C@H]3C[C@@H]12,0.182 (active)
14,O=C1C=C2C(=CCOC2O)O1 (stereo unspecified),0.0434 (active)
15,N#Cc1cccnc1,1.01
16,CN[C@H]1C[C@@H](N)[C@H](O)[C@@H](O[C@@H]2O[C@H](CO)[C@H](O)[C@@H]3O[C@@]4(O[C@H]23)O[C@H]([C@@H](N)CO)[C@H](O)[C@H](O)[C@H]4O)[C@@H]1O,0.0323 (active)
17,CN1C(=O)[C@@]23C[C@]4([C@@]56C[C@]78SS[C@](CO)(C(=O)N7[C@@H]5Nc5ccccc56)N(C)C8=O)c5ccccc5N[C@H]4N2C(=O)[C@@]1(CO)SS3,0.917
18,Oc1ccc(Cl)cc1Cc1cc(Cl)ccc1O,0.398
19,OCCN(CCO)CCO,0.97
20,CCn1cc(C(=O)[O-])c(=O)c2cc3c(cc21)OCO3.[K+],0.0482 (active)
21,COc1cccc2c1C(=O)c1c(O)c3c(c(O)c1C2=O)C[C@@](O)(C(=O)CO)C[C@@H]3O[C@H]1C[C@H](N2CCO[C@H](OC)C2)[C@H](O)[C@H](C)O1,0.933
22,C=CCN1C(=O)NC(=O)/C(=C/c2ccco2)C1=O,0.971
23,CCCCCCCCCCCCCCCC[n+]1ccccc1.[Cl-],0.0713 (active)
24,C[N+](C)(C)CCCl,1

row,SMILES,relative growth
1,CCCCCCCCCCCCCC(=O)O[C@@H]1[C@@H](C)[C@@]2(O)[C@@H](C=C(CO)C[C@]3(O)C(=O)C(C)=C[C@@H]23)[C@@H]2C(C)(C)[C@]12OC(C)=O,1.02
2,CCC(N)C(O)c1ccc(O)c(O)c1.Cl (stereo unspecified),0.99
3,CC12CCC3C(CCC4(O)CC(O)CCC34C=O)C1(O)CCC2C1=CC(=O)OC1 (stereo unspecified),0.972
4,O=c1[nH]c2ccccc2n1C1CCN(Cc2ccc(-c3nc4cc5[nH]cnc5cc4nc3-c3ccccc3)cc2)CC1,1.09
5,OCC(Br)(Br)Br,1.02
6,CCOCC(=O)N1CC[C@H]2CNC[C@H]21,0.983
7,CC=C1CC(C)C(O)(CO)C(=O)OCC2=CCN3CCC(OC1=O)C23 (stereo unspecified),1.04
8,CCNC(=O)[C@H]1O[C@@H](n2cnc3c(N)ncnc32)[C@H](O)[C@@H]1O,0.996
9,COc1cccc(C2(N)CCCC2)c1,1.02
10,Cc1c(N)nc([C@H](CC(N)=O)NC[C@@H](N)C(N)=O)nc1C(=O)N[C@H](C(=O)N[C@@H](C)[C@H](O)[C@@H](C)C(=O)N[C@@H](C(=O)NCCc1nc(-c2nc(C(=O)NCCC[S+](C)C)cs2)cs1)[C@@H](C)O)[C@@H](O[C@H]1O[C@H](CO)[C@H](O)[C@@H](O)[C@H]1O[C@H]1O[C@H](CO)[C@@H](O)[C@H](OC(N)=O)[C@@H]1O)c1cnc[nH]1,0.0324 (active)
11,O=C([O-])Cc1ccccc1.[Na+],0.934
12,C=C(C)[C@H]1CN[C@H](C(=O)O)[C@H]1CC(=O)O,0.978
13,Cc1nc(-c2ccc(-c3ccc(C(=O)N4CCc5cc6c(cc54)C4(CCN(C)CC4)CO6)cc3)c(C)c2)no1,0.932
14,NC(=O)c1cn([C@H]2O[C@@H](CO)[C@H](O)[C@@H]2O)c2ncnc(N)c12,0.892
15,CC(=O)OC1CC2(C)C(c3ccoc3)CC3OC32C2(C)C(=O)C(O)=C3C(C)(C)C(=O)C=CC3(C)C12 (stereo unspecified),1.06
16,[O-][n+]1ccccc1[S][Zn][S]c1cccc[n+]1[O-],0.0506 (active)
17,CO[C@@H]1C[C@@H](C[C@H]2CC[C@H](C)[C@H]([C@@H](C)C(=O)O)O2)O[C@]2(O[C@](C)([C@H]3CC[C@@](C)([C@H]4O[C@@H]([C@H]5O[C@@](O)(CO)[C@H](C)C[C@@H]5C)C[C@@H]4C)O3)C[C@H]2C)[C@@H]1C,0.945
18,C[N+](C)(C)CCCCCCCCCC[N+](C)(C)C.[Br-].[Br-],1.05
19,CC(=O)O[C@H]1C[C@H](O[C@H]2[C@@H](O)C[C@H](O[C@H]3[C@@H](O)C[C@H](O[C@H]4CC[C@@]5(C)[C@@H](CC[C@H]6[C@@H]5C[C@@H](O)[C@]5(C)[C@@H](C7=CC(=O)OC7)CC[C@]65O)C4)O[C@@H]3C)O[C@@H]2C)O[C@H](C)[C@H]1O[C@@H]1O[C@H](CO)[C@@H](O)[C@H](O)[C@H]1O,0.986
20,CC(C)C[C@@H]1C(=O)N2CCC[C@@H]2[C@]2(O)O[C@@](NC(=O)[C@@H]3C=C4c5cccc6[nH]cc(c56)C[C@@H]4N(C)C3)(C(C)C)C(=O)N12,1.04
21,CC[C@@H](C)NC=C1C(=O)NC(=O)NC1=O,1.01
22,NC(=O)c1ccc(N)nc1,0.986
23,c1cnc2[nH]cc(CN3CCNCC3)c2c1,0.977
24,CN[C@@H]1[C@@H](O)[C@@H](O[C@@H]2[C@@H](O)[C@H](O[C@H]3O[C@H](CN)CC[C@H]3N)[C@@H](N)C[C@H]2N)OC[C@]1(C)O.CN[C@@H]1[C@@H](O)[C@@H](O[C@@H]2[C@@H](O)[C@H](O[C@H]3O[C@H]([C@@H](C)N)CC[C@H]3N)[C@@H](N)C[C@H]2N)OC[C@]1(C)O.CN[C@@H]1[C@@H](O)[C@@H](O[C@@H]2[C@@H](O)[C@H](O[C@H]3O[C@H]([C@@H](C)NC)CC[C@H]3N)[C@@H](N)C[C@H]2N)OC[C@]1(C)O,0.624

row,SMILES,relative growth
1,CC(C)(C)c1ccc(O)cc1,0.998
2,CN1CCOC[C@]2(CCCNC2)C1,0.994
3,CCCCCCCCCCCCCCCC[n+]1ccccc1,0.16 (active)
4,CO[C@H]1C[C@H](O[C@H]2CC[C@]3(C=O)[C@H]4CC[C@]5(C)[C@@H](C6=CC(=O)OC6)CC[C@]5(O)[C@@H]4CC[C@]3(O)C2)O[C@H](C)[C@H]1O,0.98
5,O=[N+]([O-])C(Br)(CO)CO,0.0475 (active)
6,O=S(=O)(O)O.Oc1cccc2cccnc12,0.0986 (active)
7,[NH2][Pt]1([NH2])[O]C(=O)C2(CCC2)C(=O)[O]1,0.958
8,CCOC(=O)c1c(CN2CCN(c3ccccc3)CC2)n(Cc2ccccc2)c2cc(Br)c(O)cc12,1.03
9,CC(=O)N1CCCC[C@]12CCNC2,0.984
10,O=C(Cc1ccccc1)c1ccccc1,0.986
11,COP(=O)(OC)C(O)C(Cl)(Cl)Cl (stereo unspecified),0.874
12,CCOP(=S)(OCC)Oc1nc(Cl)c(Cl)cc1Cl,1.06
13,Cc1ccc(OC(=O)N(C)C[C@H]2OCc3ccccc3-c3c(n(C)c4ccccc34)C(=O)N([C@H](C)CO)C[C@@H]2C)cc1,1
14,CC(=O)Oc1ccc(Cl)c2cccnc12,0.0572 (active)
15,Cc1nc2c(=O)n(C)c(=O)nc-2n(C)n1,0.0393 (active)
16,COC(=O)[C@]1(Cc2ccccc2N=[N+]=[N-])N=C(c2ccc(OCCCO)cc2)O[C@@H]1c1ccccc1N=[N+]=[N-],1.03
17,C=C1[C@@H](C)[C@H]2[C@H](Cc3ccccc3)NC(=O)[C@]23[C@H](OC(C)=O)/C=C/[C@](C)(O)C(=O)[C@@H](C)C/C=C/[C@H]3[C@@H]1O,0.976
18,"CC12CCC3C(CCC4CC(=O)CCC43C)C1CCC2=O (stereo not drawn) [""5alpha-ANDROSTAN-3,17-DIONE""]",0.862
19,Cc1c(N)nc([C@H](CC(N)=O)NC[C@@H](N)C(N)=O)nc1C(=O)N[C@H](C(=O)N[C@@H](C)[C@H](O)[C@@H](C)C(=O)N[C@@H](C(=O)NCCc1nc(-c2nc(C(=O)NCCC[S+](C)C)cs2)cs1)[C@@H](C)O)[C@@H](O[C@H]1O[C@H](CO)[C@H](O)[C@@H](O)[C@H]1O[C@H]1O[C@H](CO)[C@@H](O)[C@H](OC(N)=O)[C@@H]1O)c1c[nH]cn1,0.0355 (active)
20,CN1[C@@H]2CC[C@@H]1C[C@H](O)C2 (stereo partly specified),1.01
21,CN(C)[C@@H]1C(=O)[C@@H](C(N)=O)C(=O)[C@@]2(O)C(=O)[C@H]3C(=O)c4c(O)ccc(Cl)c4[C@@](C)(O)[C@H]3C[C@@H]12,0.037 (active)
22,COc1ccc(C(CN(C)C)C2(O)CCCCC2)cc1.Cl (stereo unspecified),1.14
23,CC(=O)OC1CCC2(C)C(CCC3C2CCC2(C)C(C4=CC(=O)OC4)C(OC(C)=O)CC32O)C1 (stereo unspecified),1.01
